Tau fluor cs: Counterscreen qHTS for Inhibitors of Tau Fibril Formation, Fluorescence Polarization; 280,000 compounds, 0.93% hits; tau K18 P301L Alexa594 fluorescence, heparin fibrillization; AID 1463, 2008; Potency, µM (series often up to 57.7 µM), without a hit: at the highest dose activity change, negative = decrease; also: potency is read from the fitted curve at half-maximal effect; nearly all actives have a fitted effect of over 55% in size
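Human K18 P301L tau (15 uM unlabeled plus 0.24 uM Alexa 594-labeled, final) in 100 mM sodium acetate pH 7 was mixed with compound and 20 uM heparin and incubated 6 hr at 37 C.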
Tau fibril ThT: qHTS for Inhibitors of Tau Fibril Formation, Thioflavin T Binding; recombinant tau K18 P301L, heparin-induced fibrillization, ThT fluorescence; Microtubule-associated protein tau (Homo sapiens), P10636; Potency, µM (series often up to 57.4 µM), inactives show at the highest dose activity, negative = inhibition, actives largely listed as inhibitors; 270,000 compounds, 2.1% hits; AID 1460, 2008; also: potency is read from the fitted curve at half-maximal effect; nearly all actives have a fitted effect of over 55% in size
Target sequence (P10636 561-689 P618L limits assumed): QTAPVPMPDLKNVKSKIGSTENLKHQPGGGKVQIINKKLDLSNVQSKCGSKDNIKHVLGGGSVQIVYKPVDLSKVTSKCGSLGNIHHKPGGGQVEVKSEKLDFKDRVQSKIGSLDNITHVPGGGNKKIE
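Using a mix of unlabeled (15 uM) and Alexa 594-labeled (0.24 uM) tau K18 P301L, heparin-triggered fibrillization over 6 hr at 37 C was scored by ThT fluorescence.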
Sfp PPTase inh: qHTS Assay for Inhibitors of Bacillus subtilis Sfp phosphopantetheinyl transferase (PPTase); Potency, µM, for the others: largest response in the series, negative = inhibition, most hits filed as inhibitors; Biochemical Sfp PPTase activity, qHTS; 310,000 compounds, 3.5% hits; 4'-phosphopantetheinyl transferase ffp (Bacillus subtilis), Q9F4F7;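 also: the enzyme is Sfp with the accession as filed and its product quenches rhodamine fluorescence; potency is read from the fitted curve at half-maximal effect; 0% = enzyme reaction without inhibitor and -100% = no enzyme wells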
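Compounds were incubated with enzyme (final 15 nM) for 15 min at room temperature before substrate addition started the reaction. Fluorescence at 525 nm excitation, 598 nm emission was recorded immediately and after 30 minutes.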
Tau fibril FP: qHTS for Inhibitors of Tau Fibril Formation, Fluorescence Polarization. K18 P301L tau heparin fibrillization, Alexa594 FP, 6 h. Microtubule-associated protein tau (Homo sapiens), P10636. 280,000 compounds, 0.39% hits. Potency, µM (series often up to 57.7 µM), for the others: top-dose activity, negative = inhibition, actives largely listed as inhibitors; also: potency is read from the fitted curve at half-maximal effect; nearly all actives have a fitted effect of over 55% in size
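Steps: dispense K18 P301L tau (15 uM plus 0.24 uM Alexa 594 tracer, final) in pH 7 sodium acetate; add compound; add heparin (20 uM final); incubate 6 hr, 37 C; add ThT (30 uM final); after 1 hr ambient, read FP.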
FBPA coupling cs: qHTS Assay for Inhibitors of Fructose-1,6-bisphosphate Aldolase from Giardia Lamblia: Coupling assay counterscreen. coupling enzyme system counterscreen, AmpLite Red fluorescence. activity change, negative = inhibition, % at 58.2 µM, hits read low. 290,000 compounds, 0.67% hits; in the data active = activity change below about -30%
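Activity here indicates interference with the coupling reaction, not aldolase inhibition. Compounds at 57.5 uM final met coupling enzymes for 10 min at RT; substrate and AmpLite Red detection followed, with a 525/598 nm fluorescence read after 20 min.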
JMJD2E inh: qHTS Assay for Inhibitors of Human Jumonji Domain Containing 2E (JMJD2E) | Lysine-specific demethylase 4E (Homo sapiens), B2RXH2 | Potency, µM (doses to about 57.1 µM), for the others: top-dose activity change, negative = inhibition, hits mostly inhibitors | AID 2147, 2009 | 230,000 compounds, 1.6% hits | JMJD2E catalytic domain, FDH-coupled NADH fluorescence (FDH is formaldehyde dehydrogenase);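 also: potency is read from the fitted curve at half-maximal effect; 0% = wells with enzyme and -100% = buffer wells without enzyme; nearly all actives have a fitted effect of over 50% in size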
Target sequence (B2RXH2 1-337 limits assumed): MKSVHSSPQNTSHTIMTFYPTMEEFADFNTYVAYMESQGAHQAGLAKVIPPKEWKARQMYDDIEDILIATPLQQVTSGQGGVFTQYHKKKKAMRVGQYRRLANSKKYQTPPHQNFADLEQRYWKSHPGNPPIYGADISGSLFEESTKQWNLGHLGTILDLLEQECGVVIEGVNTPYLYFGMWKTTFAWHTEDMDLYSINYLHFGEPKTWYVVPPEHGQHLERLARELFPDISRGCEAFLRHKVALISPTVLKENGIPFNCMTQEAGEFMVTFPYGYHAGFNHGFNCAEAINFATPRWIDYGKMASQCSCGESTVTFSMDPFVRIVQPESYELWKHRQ
* marks the source's active call; other numbers are inactive results; ? = inconclusive; . = no result shown; ! = not confirmed by another sample; [ ] = dose if it differs, or a comment. Hits are enriched below; roughly 5.3% of the tested compounds scored in any of these assays. Unless noted, calls follow the shape of the dose curve; as a rule, active = well fitted curve in the direction sought with a large enough effect; inconclusive = small, poorly fitted or top-dose-only effect, or another doubt; inactive = no such curve, though single readings can be large; an effect the other way counts as inactive or inconclusive. Unless noted, % is scaled to controls: 0 for no effect and ±100 for the full control effect.

SMILES	Tau fluor cs	Tau fibril ThT	Sfp PPTase inh	Tau fibril FP	FBPA coupling cs	JMJD2E inh
Cc1nc(NC(=O)c2ccccc2)sc1-c1csc(NCc2ccccc2)n1	12.6µM*[quencher]	?	6.3%	?	-0.5	-20.6%
C/C(=N\Nc1cccc2cccnc12)c1ccc(N)cc1	?	25.1µM*	?	?	-8.9	?
CC(C)C[C@H](NC(=O)[C@H](CCCCN)NC(=O)CNC(=O)[C@H](CC(C)C)NC(=O)[C@@H](NC(=O)[C@@H]1CSSC[C@H](N)C(=O)N[C@@H](CO)C(=O)N[C@@H](CC(N)=O)C(=O)N[C@@H](CC(C)C)C(=O)N[C@@H](CO)C(=O)N[C@@H]([C@@H](C)O)C(=O)N1)C(C)C)C(=O)N[C@@H](CO)C(=O)N[C@@H](CCC(N)=O)C(=O)N[C@@H](CCC(=O)O)C(=O)N[C@@H](CC(C)C)C(=O)N[C@@H](Cc1cnc[nH]1)C(=O)N[C@@H](CCCCN)C(=O)N[C@@H](CC(C)C)C(=O)N[C@@H](CCC(N)=O)C(=O)N[C@H](C(=O)N[C@@H](Cc1ccc(O)cc1)C(=O)N1CCC[C@H]1C(=O)N[C@@H](CCCNC(=N)N)C(=O)N[C@H](C(=O)N[C@@H](CC(N)=O)C(=O)N[C@H](C(=O)NCC(=O)N[C@@H](CO)C(=O)NCC(=O)N[C@H](C(=O)N1CCC[C@H]1C(N)=O)[C@@H](C)O)[C@@H](C)O)[C@@H](C)O)[C@@H](C)O	.	.	-6.3%	.	3.3	.
CC(=O)N1CCc2cc(C(=O)CN3CCN(c4ccccn4)CC3)ccc21	-17.8%	.	50.1µM*	-8.8%	-2.6	8.8%
CN(C)c1ccc(N2CN=C3SCC(=O)N3C2)cc1	?	5.01µM*	?	12.6µM*	-50.8*	?
Cc1[nH][nH]c(=O)c1C(c1c(C)[nH][nH]c1=O)c1cn(Cc2cccc3ccccc23)c2ccccc12	?	10µM*	-15.4%	?	-50.9*	28.0%
Cc1ccc(NC2=C(NCCO)C(=O)c3ccccc3C2=O)cc1	?	22.4µM*	-6.8%	?	-48.1*	?
C1CCC(NC(=NC2C3CC4CC(C3)CC2C4)N2CCOCC2)CC1 (centres undefined)	-1.5%	0.8%	14.8%	-3.1%	.	.
CC(C)(C)C(=O)/C(=C\c1ccc([N+](=O)[O-])cc1)n1cncn1	-16.3%	?	14.1µM*	9.5%	-2.0	-21.2%
O=S(=O)(c1ccc(Cl)cc1)N1CCSC1c1ccco1 (centres undefined)	-14.5%	-9.5%	-15.4%	-4.9%	-7.6	-3.0%
CCOC(=O)C1=C(c2ccccc2)OC(N)=C(C#N)C1c1ccncc1 (centres undefined)	-10.4%	?	?	-12.3%	7.7	7.9%
COc1ccccc1-c1cncnc1NCCNC(C)=O	.	.	79.4µM*	.	0.1	.
CCOC(=O)c1ccc(NC(=O)c2cc3c(n(-c4ccc(C)cc4)c2=O)CC(C)(C)CC3=O)cc1	-6.3%	-3.6%	.	-10.0%	.	.
CC(=O)Nc1sc(N/N=C\c2ccccc2F)nc1-c1cccs1	?	8.91µM*	-30.0%	-2.0%	0.4	1.7%
O=C1NC(=Nc2ccc(F)cc2)CS1	-16.8%	?	56.2µM*	-4.9%	0.0	-4.1%
N#C/C(=C\c1ccc([N+](=O)[O-])o1)c1nc2ccccc2[nH]1	11.2µM*[quencher]	7.08µM*	6.8%	?	-0.4	?
CCOc1ccccc1NC(=O)C1CCN(S(=O)(=O)Cc2ccccc2)CC1	-2.9%	-4.4%	.	4.9%	.	.
CCN1C(=O)N[C@H](c2ccc(Br)cc2)C(C(C)=O)=C1C	-11.2%	-13.5%	89.1µM*!	-5.3%	2.5	16.1%
C=CCSC1=C(C#N)C(c2ccccc2OCC)C(C#N)C(=O)N1 (centres undefined)	-9.6%	-15.8%	35.5µM*	-8.7%	5.8	-19.1%
Cc1cc(N2CCN(C)CC2)nc2ccc(NC(=O)CCC3CCCC3)cc12	.	.	-10.6%	.	2.4	.
CCN1CCN(C(=S)Nc2ccc(Cl)c(Cl)c2)CC1	-0.7%	5.8%	-6.9%	-7.2%	0.8	5.4%
N#Cc1c(-n2ncnc2-c2ccc(F)cc2)sc2c1CCCCC2	-25.1%	?	.	-11.9%	.	.
N#Cc1ccc(C(=O)Nc2ccc3c(c2)N(C2CCCC2)C(=O)c2ccccc2S3)cc1	?	3.1%	.	?	.	.
Cc1cnc(CNc2nc(-c3ccccc3C)nc3ccccc23)cn1	.	.	-17.4%	.	1.1	.

Screens deposited in PubChem BioAssay by National Center for Advancing Translational Sciences (NCATS).
